Some test systems named below: CDKL3; CDKL5; CHEK1; CHEK2; CIT; CLK1; CLK2; CLK3; CLK4; CSF1R-autoinhibited; CSF1R; CSK; CSNK1A1L; CSNK1A1; CSNK1D; CSNK1E; CSNK1G1; CSNK1G2; CSNK1G3; CSNK2A1.
Holding throughout (conditions): concentration: 1 μM, replicates: in singlicate; n = 1
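Note: KINOMEscan kinase panel screen.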

Regarding `Cc1ccc(-c2ccc3c(ccc4sc5c(c43)NC[C@@H](C)N=C5N(C)C)n2)cn1`, the “%Inh” value was 0% with CDKL3; 0% with CDKL5; 0% with CHEK1; 1% in the assay with CHEK2; 0% with CIT; 0% in the assay on CLK1. The “%Inh” value was 0% with CLK2; 0% in the assay with CLK3; 0% with CLK4; 14% in the assay on CSF1R-autoinhibited; 0% with CSF1R; 0% in the assay on CSK. For the same compound, the “%Inh” value in the assay with CSNK1A1L is recorded as 0%; in the assay with CSNK1A1 it was 6%; in the assay on CSNK1D, 0%; with CSNK1E, 0%; in the assay with CSNK1G1, 0%; with CSNK1G2 it was 0%. Also, the “%Inh” value in the assay on CSNK1G3 came out at 1%; with CSNK2A1, 0%.
Take `O=C(Nc1n[nH]c2nc(-c3ccccc3)c(Cl)cc12)C1CC1` [SB-734909]: the “%Inh” value in the assay on CDKL3 is on record as 2%; in the assay on CDKL5 it was 0%; with CHEK1 it was 0%; in the assay on CHEK2 it was 22%; with CIT, 0%; in the assay with CLK1, 0%. Also, the “%Inh” value with CLK2 turned out to be 0%; in the assay on CLK3 it was 15%; in the assay on CLK4 it was 0%; with CSF1R-autoinhibited, 0%; with CSF1R, 28%; in the assay with CSK, 0%. For the same compound, the “%Inh” value with CSNK1A1L was 0%; in the assay with CSNK1A1, 0%; in the assay on CSNK1D, 0%; with CSNK1E it was 11%; with CSNK1G1 it was 0%; in the assay on CSNK1G2 it was 0%. Also, the “%Inh” value in the assay with CSNK1G3 is recorded as 0%; in the assay on CSNK2A1, 31%.
Turning to `COC(=O)c1c(-c2ccccc2)c2cc(C)ccc2c(=O)n1Cc1ccccc1`, the “%Inh” value in the assay on CDKL3, in the assay on CDKL5, with CHEK1, in the assay with CHEK2, in the assay on CIT and in the assay on CLK1 was 0% each time. The “%Inh” value is 0% with CLK2; 0% with CLK3; 0% in the assay on CLK4; 0% in the assay on CSF1R-autoinhibited; 17% with CSF1R; 0% in the assay on CSK. Moreover, the “%Inh” value in the assay with CSNK1A1L is reported as 0%; in the assay on CSNK1A1, 0%; with CSNK1D, 0%; in the assay with CSNK1E it was 0%; in the assay on CSNK1G1, 0%; with CSNK1G2 it was 5%. Besides, the “%Inh” value in the assay on CSNK1G3 and in the assay with CSNK2A1 was 0% each time.
Turning to `O=c1cc(N2CCOCC2)nc2n(Cc3ccc(F)c(Cl)c3)ccn12` [GSK2297099], the “%Inh” value in the assay with CDKL3 was 0%; in the assay with CDKL5 it was 10%; in the assay with CHEK1, 4%; in the assay on CHEK2, 0%; in the assay with CIT, 4%; in the assay with CLK1, 63%. Besides, the “%Inh” value with CLK2 turned out to be 45%; in the assay on CLK3, 26%; in the assay on CLK4, 45%; in the assay with CSF1R-autoinhibited, 0%; in the assay with CSF1R, 26%; in the assay with CSK it was 13%. The “%Inh” value in the assay on CSNK1A1L was found to be 6%; in the assay on CSNK1A1, 0%; in the assay on CSNK1D, 9%; in the assay on CSNK1E, 52%; in the assay with CSNK1G1 it was 12%; in the assay with CSNK1G2, 0%. In addition, the figures for the “%Inh” value in the assay with CSNK1G3 and with CSNK2A1 were 34% and 1%, respectively.
For `O=C(NCc1cccs1)c1cc(C(=O)c2c(Cl)cccc2Cl)c[nH]1` [GW823670], the “%Inh” value in the assay on CDKL3 stood at 21%; in the assay on CDKL5, 0%; with CHEK1, 22%; in the assay with CHEK2 it was 0%; in the assay with CIT, 16%; with CLK1, 0%. Moreover, the “%Inh” value with CLK2 turned out to be 22%; in the assay on CLK3 it was 0%; in the assay with CLK4, 0%; with CSF1R-autoinhibited, 0%; in the assay on CSF1R, 13%; with CSK it was 0%. Further, the “%Inh” value in the assay with CSNK1A1L, with CSNK1A1, in the assay with CSNK1D, with CSNK1E, in the assay on CSNK1G1 and in the assay with CSNK1G2 was 0% each time. Besides, the “%Inh” value with CSNK1G3 and in the assay with CSNK2A1 was 0% throughout.
In the case of `COC(=O)c1c(-c2ccccc2)c2cc(Br)ccc2c(=O)n1Cc1ccc(NC(=O)CCC(=O)O)cc1`, the “%Inh” value in the assay with CDKL3 amounted to 12%; in the assay on CDKL5, 6%; in the assay with CHEK1, 0%; in the assay on CHEK2, 25%; in the assay with CIT, 33%; in the assay on CLK1, 0%. The “%Inh” value is reported as 0% in the assay with CLK2; 0% in the assay on CLK3; 17% with CLK4; 0% in the assay with CSF1R-autoinhibited; 9% in the assay on CSF1R; 0% in the assay with CSK. Besides, the “%Inh” value with CSNK1A1L was 18%; in the assay with CSNK1A1, 16%; in the assay on CSNK1D, 0%; in the assay on CSNK1E it was 0%; in the assay with CSNK1G1, 0%; with CSNK1G2, 11%. In addition, the “%Inh” value stood at 0% with CSNK1G3 and 11% with CSNK2A1.
Take `COc1cc(OC)cc(-c2cc3cnc(N)nc3nc2NC(=O)NC(C)(C)C)c1`: the “%Inh” value with CDKL3 was 2%; in the assay with CDKL5, 0%; with CHEK1 it was 0%; in the assay on CHEK2, 10%; with CIT, 0%; with CLK1, 30%. The “%Inh” value in the assay with CLK2 worked out at 0%; in the assay on CLK3 it was 0%; in the assay on CLK4, 7%; in the assay on CSF1R-autoinhibited, 0%; in the assay with CSF1R, 73%; in the assay with CSK, 0%. For the same compound, the “%Inh” value with CSNK1A1L turned out to be 0%; in the assay on CSNK1A1, 36%; in the assay with CSNK1D, 0%; with CSNK1E, 0%; in the assay on CSNK1G1, 0%; with CSNK1G2, 0%. Further, the “%Inh” value with CSNK1G3 was found to be 32%; in the assay with CSNK2A1, 0%.
With `Cn1c(=O)c(F)c(Nc2ccc(I)cc2F)c2c(=O)n(OC[C@H](O)CO)cnc21`, the “%Inh” value is listed as 7% in the assay with CDKL3; 0% in the assay with CDKL5; 0% in the assay on CHEK1; 0% in the assay on CHEK2; 17% in the assay with CIT; 7% in the assay with CLK1. The “%Inh” value in the assay on CLK2 is 16%; in the assay with CLK3, 17%; with CLK4, 0%; with CSF1R-autoinhibited it was 0%; with CSF1R, 21%; in the assay with CSK, 20%. Further, the “%Inh” value in the assay with CSNK1A1L is reported as 0%; with CSNK1A1, 36%; with CSNK1D, 12%; in the assay on CSNK1E it was 25%; with CSNK1G1, 11%; in the assay with CSNK1G2, 20%. For the same compound, the entries for the “%Inh” value with CSNK1G3 and in the assay with CSNK2A1 were 4% and 0%, respectively.
In the case of `COc1cccc(C2=C(Nc3cccc(C(=O)O)c3)C(=O)NC2=O)c1` [SB-390770], the “%Inh” value in the assay with CDKL3 stood at 0%; with CDKL5, 0%; in the assay on CHEK1 it was 0%; in the assay on CHEK2, 0%; with CIT, 39%; in the assay on CLK1, 9%. The “%Inh” value in the assay on CLK2 is 21%; in the assay with CLK3, 0%; with CLK4 it was 20%; with CSF1R-autoinhibited, 0%; in the assay on CSF1R it was 0%; with CSK it was 0%. The “%Inh” value stood at 12% with CSNK1A1L; 0% with CSNK1A1; 0% in the assay on CSNK1D; 2% in the assay on CSNK1E; 2% in the assay with CSNK1G1; 0% with CSNK1G2. In addition, the “%Inh” value in the assay on CSNK1G3 and in the assay on CSNK2A1 was 7% each time.
Consider `Nc1n[nH]c2ncc(-c3ccccc3)cc12` [SB-517081], for which the “%Inh” value was 0% in the assay on CDKL3; 0% in the assay on CDKL5; 12% in the assay on CHEK1; 0% in the assay with CHEK2; 29% in the assay on CIT; 21% in the assay on CLK1. Moreover, the “%Inh” value in the assay on CLK2 came out at 0%; in the assay on CLK3, 0%; in the assay on CLK4, 66%; with CSF1R-autoinhibited it was 0%; in the assay with CSF1R, 47%; in the assay on CSK, 0%. For the same compound, the “%Inh” value came to 9% in the assay with CSNK1A1L; 0% with CSNK1A1; 30% in the assay with CSNK1D; 15% in the assay with CSNK1E; 68% in the assay with CSNK1G1; 0% in the assay on CSNK1G2. In addition, the “%Inh” value in the assay on CSNK1G3 was 6%; with CSNK2A1, 0%.
Regarding `OCCCNc1nccc(-c2c(-c3cccc(C(F)(F)F)c3)nn3cc(C(F)(F)F)ccc23)n1` [GW630813], the “%Inh” value stood at 0% in the assay with CDKL3; 11% in the assay on CDKL5; 0% with CHEK1; 1% with CHEK2; 0% with CIT; 9% with CLK1. The “%Inh” value with CLK2 is given as 0%; with CLK3, 0%; in the assay with CLK4, 16%; in the assay on CSF1R-autoinhibited, 32%; in the assay with CSF1R, 0%; in the assay with CSK, 0%. The “%Inh” value in the assay on CSNK1A1L was 0%; in the assay with CSNK1A1 it was 0%; in the assay on CSNK1D, 36%; in the assay on CSNK1E, 54%; with CSNK1G1, 0%; with CSNK1G2 it was 0%. The “%Inh” value in the assay on CSNK1G3 is listed as 13%; in the assay with CSNK2A1 it was 0%.

The values above are taken from paper PMC5540273 (PLoS ONE, 2017).
